From PubChem BioAssay
A selection: hits, their analogues and other compounds. The true share with any hit is near 8.7%.
HP1b binding inh: inhibitors of HP1-beta chromodomain binding to methylated histone tails. P83916. AlphaScreen HP1-beta / biotin-H3K9me3 peptide binding. Potency, µM (highest dose often 114 µM), actives largely listed as inhibitors. hit rate 0.56% among 390,000. AID 540317; note: nearly all actives have a fitted effect of over 70% in size
Target sequence (P83916 whole entry, looked up): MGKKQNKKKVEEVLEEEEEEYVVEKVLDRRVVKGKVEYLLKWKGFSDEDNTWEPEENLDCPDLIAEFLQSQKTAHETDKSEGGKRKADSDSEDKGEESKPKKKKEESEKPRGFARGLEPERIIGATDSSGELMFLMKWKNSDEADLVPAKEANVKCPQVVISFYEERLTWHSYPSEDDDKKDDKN
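HP1-beta protein (50 nM final) preincubated 30 min at room temperature with biotinylated H3(1-18)K9me3 peptide (50 nM) in PBS pH 7.4, 0.01% Tween-20, then compound added for 30 min. AlphaScreen streptavidin donor/nickel chelate acceptor beads (10 ug/mL final), 30 min dark, luminescence read.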
Sfp inh: blocks B. subtilis Sfp PPTase activity. Potency, µM, usual class: inhibitors. Biochemical Sfp PPTase activity, qHTS. hit rate 3.5% among 310,000. Q9F4F7;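 note: the enzyme is Sfp with the accession as filed and its product quenches rhodamine fluorescence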
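Step 1, compound plus 15 nM Sfp-PPTase, 15 min, room temperature. Step 2, add rhodamine-CoA (5 uM) and BHQ-2-YbbR (12.5 uM). Step 3, read 525/598 nm fluorescence at 0 and 30 min.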
G9a inh: blocks human histone lysine methyltransferase G9a; Q96KQ7; G9a H3K9 monomethylation, AlphaScreen, 2 h; Potency, µM (doses to about 102 µM), actives largely listed as inhibitors; hit rate 8.8% among 350,000; note: nearly all actives have a fitted effect of over 75% in size
Target sequence (Q96KQ7 913-1193 limits assumed): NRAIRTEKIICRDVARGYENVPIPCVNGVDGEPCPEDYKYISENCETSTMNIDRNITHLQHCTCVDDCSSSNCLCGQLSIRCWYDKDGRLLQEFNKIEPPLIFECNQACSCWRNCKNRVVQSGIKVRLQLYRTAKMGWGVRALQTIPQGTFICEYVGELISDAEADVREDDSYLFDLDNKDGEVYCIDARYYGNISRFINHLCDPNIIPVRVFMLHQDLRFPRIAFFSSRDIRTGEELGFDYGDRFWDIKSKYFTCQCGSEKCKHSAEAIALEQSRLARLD
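Compounds were preincubated with 20 nM G9a for 15 min, after which biotinylated H3K9 peptide (500 nM) and SAM (20 uM) started a 2 h room-temperature reaction. Monomethylated product was quantified by antibody-based AlphaScreen chemiluminescence.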
BAZ2B inh: inhibitors of human BAZ2B bromodomain. Q9UIF8. AlphaScreen BAZ2B-H3K14Ac peptide displacement. Potency, µM (titrated, usually from 114 µM), hits mostly inhibitors. hit rate 4.4% among 360,000. AID 504333; note: nearly all actives have a fitted effect of over 60% in size
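BAZ2B (50 nM) with biotin-H3(5-23)K14Ac peptide (50 nM) in PBS pH 7.4, 0.01% Tween-20, preformed 30 min, then compound 30 min at room temperature; top concentration 110uM. AlphaScreen streptavidin donor/nickel chelate acceptor beads (10 ug/mL final), 20 min dark, signal read.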
JMJD2A Tudor: blocks the human JMJD2A Tudor domain; hit rate 4.4% among 390,000; AlphaScreen JMJD2A-Tudor / H3K4me3 peptide binding; AID 504339; Potency, µM (highest dose often 114 µM), most hits filed as inhibitors; O75164; note: nearly all actives have a fitted effect of over 50% in size
12-LOX inh: ALOX12 (human) lipoxygenase inhibition; P18054; purified 12hLO, xylenol orange hydroperoxide absorbance; Potency, µM (top dose mostly 108 µM), most hits filed as inhibitors; hit rate 1.1% among 580,000; AID 1671190
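Hydroperoxide product was detected by ferrous iron/xylenol orange as the 573 to 405 nm absorbance ratio. Arachidonic acid at 40 uM (final) was turned over for 30 min at room temperature by 150 nM human 12hLO, pH 7.0 Hepes buffer, after 15 min compound preincubation.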
Each line names hits and unclear results; the compound was inactive in the other large screens; ! = a repeat was not active. Calls come from the whole dose curve; as a rule, active = well fitted curve in the direction sought with a large enough effect; inconclusive = small, poorly fitted or top-dose-only effect, or another doubt; inactive = no such curve, though single readings can be large; an effect the other way counts as inactive or inconclusive.

CC(=O)N1CCC(N2CCOC[C@H]2c2ncc(-c3ccc(C(F)(F)F)cc3)[nH]2)CC1	none (no result: HP1b binding inh, Sfp inh, G9a inh, BAZ2B inh, JMJD2A Tudor)
CSC1=N/C(=C\c2ccc(Cl)cc2)C(=O)N1N(C)C	none
CCc1ccc2[nH]c(O)c(N=NC3=NC(=O)CS3)c2c1	G9a inh inconclusive, BAZ2B inh 40µM
CC(C)c1cc(Nc2cccc(O)c2)cc(C(C)C)c1O	Sfp inh 22µM, G9a inh inconclusive, BAZ2B inh 32µM (no result: HP1b binding inh, JMJD2A Tudor, 12-LOX inh)
Cn1cc([C@@H](NC(=O)CCC2=NNC(=O)CC2)C2CC(O)C2)cn1 (some centres undefined)	none (no result: HP1b binding inh, Sfp inh, G9a inh, BAZ2B inh, JMJD2A Tudor)
Cc1cc(O)c(-c2cc(O)c(C)cc2O)cc1O	HP1b binding inh 1.8µM, Sfp inh 2.5µM, G9a inh 2µM, BAZ2B inh 50µM, JMJD2A Tudor 5µM, 12-LOX inh inconclusive
O=C(NCc1ccnc2[nH]ccc12)c1cccc(Cl)c1	none (no result: HP1b binding inh, Sfp inh, G9a inh, BAZ2B inh, JMJD2A Tudor)
COc1ccccc1CNc1nc(-c2cc(C)n(C)c2C)cs1	G9a inh 10µM, BAZ2B inh 40µM, JMJD2A Tudor 40µM, 12-LOX inh inconclusive
CCOC(=O)c1[nH]c2ccccc2c1NC(=S)Nc1ccccc1	Sfp inh inconclusive, G9a inh 45µM, BAZ2B inh inconclusive, 12-LOX inh inconclusive
COc1cc([N+](=O)[O-])cc(/C=N/NC(=O)c2cncc(Br)c2)c1O	BAZ2B inh 10µM, JMJD2A Tudor 20µM, 12-LOX inh inconclusive (no result: G9a inh)
COc1ccc(N2C(=O)CC(Sc3ncccc3C(=O)O)C2=O)cc1 (centres undefined)	G9a inh inconclusive
COc1ccc(OC)c(C2C=C(C34CC5CC(CC(C5)C3)C4)NC(=S)N2)c1 (centres undefined)	HP1b binding inh inconclusive, G9a inh inconclusive, BAZ2B inh 32µM, JMJD2A Tudor inconclusive, 12-LOX inh 32µM
CC(C)(C)c1ccc(C(=O)/C(C#N)=C/c2cccs2)cc1	HP1b binding inh inconclusive, G9a inh inconclusive, BAZ2B inh 50µM, JMJD2A Tudor inconclusive, 12-LOX inh inconclusive
Cc1ccc(Cl)cc1NC(=O)N1CCC(Oc2ncccc2C(=O)N2CCOCC2)C1 (centres undefined)	none (no result: HP1b binding inh, Sfp inh, G9a inh, BAZ2B inh, JMJD2A Tudor)
CCN(CC)CCN(C(=O)c1cc2c(ccc3ccccc32)oc1=O)c1nc2cc3c(cc2s1)OCCO3	Sfp inh 40µM, BAZ2B inh inconclusive, 12-LOX inh inconclusive (no result: G9a inh)
CCN(CC)CCOc1c(C)cccc1Cl	BAZ2B inh 79µM
Cc1ccc(-c2ccc(S(=O)(=O)N3CCCC3)cc2)cc1	G9a inh inconclusive
Cc1cc(NC(=O)CCCS(=O)(=O)c2nc(-c3cccs3)cc(C(F)(F)F)n2)no1	G9a inh 50µM
CN1CC(=O)N(C2CCCNC2)Cc2c(NCCCN3CCCCC3)ncnc21 (centres undefined)	none (no result: HP1b binding inh, Sfp inh, G9a inh, BAZ2B inh, JMJD2A Tudor)
O=C(O)c1cc(-c2ccc(-c3ccc(F)cc3)o2)nc2ccccc12	Sfp inh 3.5µM, BAZ2B inh inconclusive, 12-LOX inh inconclusive
CC(C)OCCCn1c(=O)c2ccccc2n2c(-c3ccccc3F)nnc12	none (no result: Sfp inh)
COc1cc(OC)c(OC)cc1CN1CCN(C(=O)CC(C)C)CC1	HP1b binding inh inconclusive, G9a inh 18µM, BAZ2B inh inconclusive, JMJD2A Tudor 1.6µM, 12-LOX inh inconclusive
O=C(NC12CC3CC(CC(C3)C1)C2)c1cnccn1	none
CCN(Cc1cccc2cnccc12)CC1CCCN(CCc2cccc(F)c2)C1 (centres undefined)	none (no result: HP1b binding inh, Sfp inh, G9a inh, BAZ2B inh, JMJD2A Tudor)
CCCOc1ccc(/C=C2\SC(=S)N(CC3CCCO3)C2=O)cc1 (centres undefined)	HP1b binding inh inconclusive, G9a inh 3.5µM, BAZ2B inh inconclusive, JMJD2A Tudor inconclusive
O=C(N/N=C/c1ccc(F)cc1)c1cc(-c2ccccn2)nc2ccccc12	none (no result: Sfp inh)
COC(=O)C(C)NC(=S)N1CCN(c2c(F)cc3c(=O)c(C(=O)O)cn(C4CC4)c3c2OC)CC1C (centres undefined)	Sfp inh inconclusive, 12-LOX inh 8.9µM
O=C(Nc1ccc(F)c(Cl)c1)N1CCC(Oc2ncccc2C(=O)N2CCCCC2)C1 (centres undefined)	none (no result: HP1b binding inh, Sfp inh, G9a inh, BAZ2B inh, JMJD2A Tudor)
CN(Cc1ccc(C(=O)NC2CC2)cc1)C(=O)c1cc(=O)[nH]c2ccccc12	none (no result: HP1b binding inh, Sfp inh, G9a inh, BAZ2B inh, JMJD2A Tudor)
